Results: PubChem BioAssay (NCI)
About 79,000 compounds went through this panel and 15% of them were active in at least one assay; those are over-represented in the sample as a whole. Unmarked numbers belong to inactive results. Activity calls are given as the source filed them. No stated cut-off is given here; in the data, active means growth inhibition above about 70%; inactive means the rest.

Assay: NCI Yeast Anticancer Drug Screen. Data for the rad52 strain (AID 147);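 further: 0% = growth of vehicle-treated control cultures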
Settings: S. cerevisiae rad52 mutant growth inhibition, stronger effect = higher value
Description: Growth inhibition of yeast strains with defined genetic alterations is measured as a screen for potential anti-cancer activity. Selected strains with alterations in DNA damage repair or cell cycle control were exposed to compounds and growth inhibition was measured relative to vehicle treated controls. The strain used in this assay is rad52

Row | SMILES | growth inhibition (at 1.2 µM) [%] | growth inhibition (at 3.7 µM) [%] | growth inhibition (at 11.0 µM) | growth inhibition (at 33.0 µM) | growth inhibition (at 100.0 µM)
1 | Cc1nc2ccccc2cc1C[N+]12CN3CN(CN(C3)C1)C2 | 1 | 3 | 6% | 29% | 90% (active)
2 | C[C@]12CCc3nonc3C1CC[C@@H]1C2CC[C@]2(C)C(=O)CCC12 (stereo not given in full) | 4 | 5 | 22% | 36% | 66%
3 | Cc1cccc(NC(=O)CBr)c1 | 3 | 41 | 97% (active) | 98% (active) | 99% (active)
4 | C[N+](C)(C)CC1CCCC(C[N+](C)(C)C)C1=O (stereo not given) | 0 | 1 | 9% | 34% | 96% (active)
5 | Nc1nnc(N)n1-n1c(N)nnc1N | -2 | -2 | -1% | 0% | 10%
6 | COc1cc([C@@H]2c3cc4c(cc3C[C@@H]3COC(=O)C32)OCO4)cc(OC)c1O (stereo not given in full) | 42 | 62 | 93% (active) | 95% (active) | 96% (active)
7 | S=C1NC2(CCCCC2)NC12CCCCC2 | -1 | -5 | -3% | 2% | -1%
8 | COC(=O)c1c(C)ccc2c(O)c3c(cc12)C(=O)c1c2c(cc(O)c1C3=O)C1(C)OC(C)(O2)C(O)C(N(C)C)C1O (stereo not given) | 2 | 17 | 68% | 94% (active) | 91% (active)
